This is an account of results in PubChem BioAssay AID488969 (Vanderbilt High Throughput Screening Facility, 2010).

Whole data set: some 110,000 compounds, median “z-score” near -0.1, cut for the highest 2% near 2. Many of the other results were omitted from the sample, so the highest values are more common in it than they were. Activity calls are given as the source filed them.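 Rule for the calls: active = z-score in the third read window above 3 or below -3; inactive = the rest.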

Sequence of Metabotropic glutamate receptor 8 (Rattus norvegicus) (P70579 whole entry, looked up): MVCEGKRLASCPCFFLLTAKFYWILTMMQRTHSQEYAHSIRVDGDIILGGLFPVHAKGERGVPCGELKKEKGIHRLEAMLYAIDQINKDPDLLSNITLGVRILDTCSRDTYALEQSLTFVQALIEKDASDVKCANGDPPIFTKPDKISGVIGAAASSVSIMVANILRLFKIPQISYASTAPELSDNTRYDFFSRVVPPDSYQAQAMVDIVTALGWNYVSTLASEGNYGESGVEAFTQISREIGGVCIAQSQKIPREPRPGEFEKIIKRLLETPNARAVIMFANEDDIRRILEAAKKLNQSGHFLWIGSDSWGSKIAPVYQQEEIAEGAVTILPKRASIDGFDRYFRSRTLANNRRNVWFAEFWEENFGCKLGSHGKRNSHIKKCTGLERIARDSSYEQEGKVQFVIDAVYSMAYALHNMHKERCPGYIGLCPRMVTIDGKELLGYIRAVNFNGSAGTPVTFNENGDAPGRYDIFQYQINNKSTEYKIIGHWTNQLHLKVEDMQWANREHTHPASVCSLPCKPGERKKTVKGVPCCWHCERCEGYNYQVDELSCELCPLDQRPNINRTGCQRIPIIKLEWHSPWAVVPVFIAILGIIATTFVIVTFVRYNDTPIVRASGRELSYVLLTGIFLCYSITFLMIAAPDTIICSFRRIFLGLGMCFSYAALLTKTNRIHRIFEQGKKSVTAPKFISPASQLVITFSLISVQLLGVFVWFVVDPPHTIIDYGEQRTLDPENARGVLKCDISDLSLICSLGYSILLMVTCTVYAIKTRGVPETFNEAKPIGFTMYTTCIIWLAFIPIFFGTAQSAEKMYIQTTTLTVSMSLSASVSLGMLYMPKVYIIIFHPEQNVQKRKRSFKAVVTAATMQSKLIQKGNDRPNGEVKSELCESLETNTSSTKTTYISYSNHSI

This test concerns the target Metabotropic glutamate receptor 8 (Rattus norvegicus) (UniProt P70579). Briefly: mGluR8 Gi/Go-coupled signaling modulation – cell-based, rat, thallium flux, HTS, primary screen (AID 488969). Conditions: HEK293 rat mGluR8, GIRK (G protein-gated inwardly rectifying potassium channel) thallium flux, FluoZin2; at 10 µM; stronger effect = higher value; submaximal glutamate (EC20) added with thallium.
Consider `CC(C)CC(C(=O)O)N(Cc1ccccc1)Cc1ccccc1` (stereo not given), for which the z-score is -0.132. Turning to `COc1cccc(NC(=O)c2ocnc2C)c1`, the z-score amounted to -0.0866. For the compound `COc1ccc(Nc2cc(C)nc3ccccc23)cc1`, the z-score stood at 2.44. Regarding `CCOCC(=O)Nc1nc2ccc(C)cc2s1`, the z-score is -0.0136.

`COC(=O)c1cc2sc(Cl)cc2n1Cc1nc(-c2cccc(C)c2)oc1C`: the z-score is -0.256. As to `CC(C)(C)CC(C)(C)NC1=CC(=O)OC12CCCCC2`, the z-score is -0.189. Turning to `COC(=O)C1=C(C)NC(=O)NC1c1ccccc1` (stereo not given), the z-score was -0.341. `CC(C)(C)C(=O)NC(=S)NCCc1ccccc1`: the z-score came to -0.0291. As for `OC(CN1C2=NCCCN2c2ccccc21)c1ccc(Br)cc1` (stereo not given), the figure is 3.3 (active); as for `CCCCn1nnnc1NCc1cccs1`, -1.89. For `Cc1ccc(-c2noc(CCC(=O)N(C)c3ccccc3C)n2)cc1`, the z-score is 0.361. The result for `COc1cccc(C(=O)NC(=S)Nc2ccc(N3CCCC3)cc2)c1` reads -0.087; that for `COC(=O)CSc1ncnc2c1cnn2Cc1ccccc1`, -0.981. Regarding `O=S(=O)(Nc1nc(-c2sccc2Cl)cs1)c1cc(Cl)ccc1Cl`, the z-score is 3.41 (active).

With `COc1ccc(S(=O)(=O)N2CCN(C3Cc4ccccc4C3)CC2)cc1`, the z-score is -0.439.

The compound `CCOc1cc(/C=N\NC(=O)c2ccc(NC(=O)CC)cc2)ccc1OC(=O)c1ccccc1` came in with a z-score of -0.103. As for `S=C(NCC1CCCO1)Nc1ccc(Cl)cc1` (stereo not given), the figure is 0.0149; as for `CN(C)c1ccnc2sc3c(NCC(O)CO)ncnc3c12` (stereo not given), -0.106; as for `Cc1cccc(NC(=O)c2cc3ccccc3o2)c1`, -1.37. Regarding `CC(C)CN1C(=O)/C(=C/c2cccs2)NC1=S`, the z-score is 15.8 (active).

`O=C(NC(=S)Nc1nc2c(s1)CSc1ccccc1-2)c1ccccc1` gave a z-score of 0.384.

In turn, `OCCCCNCc1ccc(OCc2ccccc2)cc1` yielded a z-score of 0.0747. In turn, `COC(=O)c1oc2ccc(Br)cc2c1NC(=O)CN1CCN(C)CC1` returned a z-score of 2.22. The compound `O=C(Cn1nnc(-c2ccccc2)n1)OCc1csc(-c2ccccc2)n1` displayed a z-score of -0.49. Compound `Cc1cc(C)c2c(c1)/C(=N/NS(=O)(=O)c1ccccc1)CCC2` showed a z-score of -1.09.

For the compound `O=C(CN1CCN(C(=S)NC2CCCC2)CC1)Nc1ccc(Oc2ccccc2)cc1`, the z-score was -0.13. Compound `Cc1onc(-c2ccccc2)c1C(=O)Nc1ccc(N2CCOCC2)cc1` returned a z-score of -0.074. Compound `CCC(Sc1nc2ccccc2c(=O)[nH]1)C(=O)O` (stereo not given) yielded a z-score of 0.219. Turning to `COC(=O)c1c(NC(=O)COC(=O)c2ccc(C)s2)sc2c1CCCCC2`, the z-score amounted to 0.122. `CCCCC(=O)Nc1nc2ccc3nc(C)sc3c2s1` displayed a z-score of -0.125.

The compound `Cc1cc(C)cc(SCc2noc(C(=O)NCC3CCCO3)c2C(=O)O)c1` (stereo not given) had a z-score of -0.238.

On to `CCN(C(=O)CSc1cc(-c2ccccc2)c2ccc(OC)cc2n1)C1CCS(=O)(=O)C1` (stereo not given), for which the z-score was -0.108. Take `O=C1NCCN1C(=O)c1ccccc1F`: the z-score came to 0.555. With `O=C(Nc1ccncc1)c1ccc2c(c1)C(=O)N(C1CCCCC1)C2=O`, the z-score is 6.89 (active). The result for `Cc1c(NC(=O)/C(C#N)=C/c2cccs2)c(=O)n(-c2ccccc2)n1C` reads 0.559; that for `Cc1snc2sc(C(=O)c3ccc(Br)cc3)c(N)c12`, -0.378. The compound `NC1=NC2(CCCCC2)N(c2cccc(Cl)c2)C(N)=N1` displayed a z-score of 0.453. Take `COc1cccc(NC(=O)COc2ccc(C)cc2)c1`: the z-score is 4.04 (active).

Consider `O=C1CCCC(=O)C1=C1SCCCS1`, for which the z-score came out at -0.18. Regarding `O=C(NC(=S)Nc1ccc(N2CCOCC2)cc1)c1cccc(Cl)c1`, the z-score is 4.95 (active). `Cc1cc(NC(=O)C(C)C)ncc1NC(=O)Cc1ccccc1` came in with a z-score of 1.07. Turning to `COc1ccc2oc(C(=O)C3CC3)c(N)c2c1`, the z-score is 1.19. Compound `CCN(CC)S(=O)(=O)c1csc(C(=O)NCc2ccccc2)c1` yielded a z-score of 2.45. With `CC(C)(C)c1ccc(S(=O)(=O)NCC(=O)N2CCN(C(=O)c3ccco3)CC2)cc1`, the z-score is -0.0781. The compound `CCc1cc2cc(C(=O)Nc3ccc(F)cc3)sc2s1` gave a z-score of -0.0494. `COC(=O)/C=C1\C(=O)N(c2nc3ccc(OC)cc3s2)C(=S)N1c1ccc(F)cc1` yielded a z-score of 0.0125. As for `COc1ccc(Cl)cc1NC(=S)NCCc1c[nH]c2ccccc12`, the figure is 0.142; as for `Fc1ccc2nc(Nc3nc4cc5c(cc4s3)OCCO5)sc2c1`, -0.101.

Take `O=C(NC1CCCCCC1)C1C2C=CC3(CN(Cc4cccnc4)C(=O)C13)O2` (stereo not given): the z-score came out at 0.211. The result for `CSc1ccc(CCNC(=O)CSc2ccsc2[N+](=O)[O-])cc1` reads -0.173; that for `CCC(=O)NC(=S)NNC(=O)c1ccc(OC)cc1`, -0.0696; that for `O=c1[nH]c(CS(=O)(=O)c2ccccc2)nc2ccccc12`, 3.08 (active). As to `Cn1c(NC(=O)CCc2ccccc2)cc(=O)n(C)c1=O`, the z-score is -0.492. In the case of `Cc1ccc(-n2c(-c3ccc(Br)cc3)c[n+]3c2CCc2ccc4cccnc4c2-3)cc1`, the z-score is 4.86 (active). As to `COC(=O)c1c(NC(=O)CSc2nnnn2-c2ccccc2)sc2c1CCC(C)C2` (stereo not given), the z-score was -0.121. The result for `O=C(CCc1ccccc1)Nc1nnc(-c2cccs2)o1` reads 0.129; that for `COc1ccc(OC)c(NC(=O)C2CCN(Cc3cnn(-c4ccccc4)c3-n3cccc3)CC2)c1`, -0.109; that for `CC1CCN(C(=O)CSc2nc3ccccc3c(=O)n2Cc2ccc3c(c2)OCO3)CC1`, 2.16. The compound `Cn1c(=O)[nH]c(=O)c2c1nc(NCCCn1ccnc1)n2Cc1ccc(F)cc1` gave a z-score of 0.613. Take `CC1(c2ccccc2)CC(C)(C)N(C(=O)CSc2nnc(N)s2)c2ccccc21` (stereo not given): the z-score was -0.521.

Compound `COc1ccc2nc(SCC(=O)NC3CCCc4ccccc43)[nH]c2c1` (stereo not given) displayed a z-score of 0.0427. Turning to `COCC(=O)Nc1sc2c(c1C(=O)OC)CCC(C)C2` (stereo not given), the z-score was -0.444.

Consider `Cc1cc(C(=O)NCc2cc(C)n(C)n2)sc1-c1ccccc1`, for which the z-score was determined as -0.62. The compound `CC(/C=N/NC(=O)c1ccncc1)=C\c1ccc(C(C)C)cc1` returned a z-score of -0.0873. Take `CCOc1ccc(-c2nc(C#N)c(NCc3ccc4c(c3)OCO4)o2)cc1`: the z-score is 0.406. The result for `O=C(CSc1nc2ccccc2s1)NNC(=O)Nc1ccc(Cl)c(Cl)c1` reads -0.0417; that for `CCC1CCCCN1C(=O)C1CC(c2cc(Cl)c(OC)cc2OC)=NO1` (stereo not given), -0.518.

In the case of `O=C(OCCN1C(=O)c2cccc3c(N4CCOCC4)ccc(c23)C1=O)c1cc(Cl)cc(Cl)c1`, the z-score was 5.23 (active). `N#Cc1c(-c2ccc(C(F)(F)F)cc2)cc(-c2ccccc2)[nH]c1=S` showed a z-score of 1.24.

With `N#Cc1cc(Oc2cccnc2)c(Oc2cccnc2)cc1C#N`, the z-score is 0.18. `COc1cc(C)c(Br)cc1S(=O)(=O)N1CCCC1`: the z-score was determined as 0.188.

For `Cc1cc(C)c(S(=O)(=O)N(C)CC(=O)N2CCCCC2)c(C)c1`, the z-score was 0.255. In the case of `Nc1cc(=O)[nH]c(=O)n1Cc1ccco1`, the z-score was determined as 0.299.

As to `CC(=O)CCc1ccc2oc(C(=O)O)c(C)c2c1`, the z-score was -0.497. On to `COc1ccc(C2c3c(ccc4ccccc34)Oc3ncn4nc(Cc5ccc(OC)c(OC)c5)nc4c32)cc1` (stereo not given), for which the z-score turned out to be -0.169. The result for `CCOc1ccc(-c2nc(-c3cccnc3)no2)cc1OCC` reads 0.841. For the compound `COC(=O)c1ccccc1NC(=S)NC(=O)c1ccc(C)cc1`, the z-score was found to be 2.94.

Compound `OCCNCCCCOc1ccc(F)cc1` showed a z-score of 0.17.

Regarding `O=C(CC1Oc2ccccc2NC1=O)NC1CCCC1` (stereo not given), the z-score turned out to be -0.0976.

`Cc1cccc(OCC(O)CN2C(C)(C)CC(O)CC2(C)C)c1C` (stereo not given) returned a z-score of 1.1. The result for `O=C1c2ccccc2C(=O)c2c1ccc(C(=O)N1CCCCC1)c2NCCO` reads 0.68; that for `CCN1C(=O)CC(N2CCN(c3ccc(C(=O)c4ccccc4)cc3)CC2)C1=O` (stereo not given), -0.153; that for `C/C(CC(=O)Nc1cccc2c1CCCC2)=N\NC(=O)c1cccc2ccccc12`, -0.483. In turn, `O=C(CSCc1ccc(Br)cc1)N=Nc1c(O)[nH]c2ccccc12` had a z-score of 2.84. In turn, `Cc1ccc(CNC(=O)c2ccccc2NS(C)(=O)=O)cc1` gave a z-score of -0.309.

Compound `CCCN(Cc1ccc(N(CC)CC)cc1)CC1CC1` yielded a z-score of 2.1. In turn, `CC(=O)c1cccc(NC(=O)CSc2nnc(-c3cccnc3)o2)c1` yielded a z-score of 0.059.

As for `CC(=O)NC(CC(=O)NC1CCCCCC1)c1ccccc1` (stereo not given), the z-score is 0.55.

In turn, `COc1ccc(C)cc1S(=O)(=O)Nc1ccccc1C` returned a z-score of -0.428. `O=C(CSc1nc2cc(Cl)ccc2s1)NC1CCCc2ccccc21` (stereo not given) showed a z-score of -0.115. `C=CCn1c(=N)n(CC(=O)OCC)c2ccccc21` displayed a z-score of 0.534. Turning to `CN1CCC(=NNC(=O)C(=O)NC2CCCCC2)CC1`, the z-score is 2.04. Regarding `O=C1/C(=C/c2ccc(N3CCCC3)cc2)NC(=S)N1C1CC1`, the z-score was 2.85.

In the case of `CCCCNC(=S)NC(=O)c1ccc([N+](=O)[O-])cc1`, the z-score is 7.01 (active). In turn, `CCCOc1c(OC)cc(Cl)cc1C1NC(=O)NC(C)=C1C(=O)NCc1ccccc1` (stereo not given) yielded a z-score of -0.431. Compound `O=C(O)C1CCCCN1S(=O)(=O)c1ccc2ccccc2c1` (stereo not given) showed a z-score of -0.217. Take `CCn1c(SCC(=O)c2cc(C)n(C)c2C)nnc1-c1ccccc1`: the z-score amounted to 0.0656. Regarding `COc1cc2[nH]c(=S)n(CCCN3CCOCC3)c(=O)c2cc1OC`, the z-score was 0.0597.

For `Cn1c(=O)c([N+](=O)[O-])c(NCc2ccccc2)c2ccccc21`, the z-score came to -0.608. As for `CC(=O)N1CCCc2ccccc21`, the figure is 0.0326; as for `CC(=O)c1c(N2CCCC2)[nH]c(-c2ccccc2)nc1=S`, 14.8 (active). In turn, `C=CCn1c(SCn2nnc3ccccc3c2=O)nnc1-c1ccc(Br)cc1` gave a z-score of 0.482. Compound `CCN(c1ccc(NC(=O)COC(=O)CCC(=O)c2ccc(F)cc2)cc1)C(C)C` returned a z-score of -0.471.

For `C#CCn1c(S(=O)(=O)Cc2ccc(C)cc2)nc(-c2ccccc2)c1-c1ccccc1`, the z-score came out at -0.259. In the case of `CC1Cc2nc(SCC(=O)N3CCN(c4ccccc4)CC3)n(CCc3ccccc3)c(=O)c2S1` (stereo not given), the z-score is -1.13.
